Rows were chosen to be rich in hits. Some 7.4% of all compounds tested hit in one or more screens of this group.
Rab9 promoter act – activators of Rab9 promoter; Huh7 Rab9 promoter-luciferase reporter, luminescence, 24 h; Potency, µM (highest dose often 9.22 µM), most hits filed as activators; hit rate 2.8% among 320,000; AID 485297; also: nearly all actives have a fitted effect of over 60% in size
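Stable Rab9-luc Huh7, 1500 cells/well, 2 h settle; cmpd in DMSO, 24 h, 37 °C/5% CO2; luciferase reagent 10 min RT; luminescence.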
SMN2 splice up – SMN2 splice variant enhancement. HEK293 SMN2-luciferase splicing reporter, luminescence, 30-36 h. Potency, µM (series often up to 46.1 µM), most hits filed as activators. hit rate 2.8% among 210,000; also: nearly all actives have a fitted effect of over 55% in size
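HEK293 cells carry an SMN2 minigene-luciferase reporter in which exon 7 inclusion puts luciferase in frame. Cells were seeded at 2000 cells/well, attached for 10-12 hours, then exposed to compounds for 30-36 hours at 37C before ONE-Glo luminescence.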
NPC1 promoter act – activates the NPC1 promoter; Potency, µM (titrated, usually from 9.22 µM), most hits filed as activators; hit rate 2.4% among 320,000; Huh7 NPC1 promoter luciferase reporter, 24 h; also: nearly all actives have a fitted effect of over 60% in size
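Quantitative HTS used a cell-based reporter: Huh7 cells stably bearing the NPC1 promoter upstream of luciferase were treated with compounds for 24 h, and promoter activation was read as luminescence.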
FLuc modulator – counter-screen for miR-21 project: firefly luciferase inhibitors or activators; hit rate 6.9% among 360,000; purified FLuc, Km substrates, luminescence inhibition; Potency, µM (titrated, usually from 57.5 µM), usual class: inhibitors; AID 588342; P08659; also: nearly all actives have a fitted effect of over 55% in size
Target sequence (P08659 whole entry, looked up): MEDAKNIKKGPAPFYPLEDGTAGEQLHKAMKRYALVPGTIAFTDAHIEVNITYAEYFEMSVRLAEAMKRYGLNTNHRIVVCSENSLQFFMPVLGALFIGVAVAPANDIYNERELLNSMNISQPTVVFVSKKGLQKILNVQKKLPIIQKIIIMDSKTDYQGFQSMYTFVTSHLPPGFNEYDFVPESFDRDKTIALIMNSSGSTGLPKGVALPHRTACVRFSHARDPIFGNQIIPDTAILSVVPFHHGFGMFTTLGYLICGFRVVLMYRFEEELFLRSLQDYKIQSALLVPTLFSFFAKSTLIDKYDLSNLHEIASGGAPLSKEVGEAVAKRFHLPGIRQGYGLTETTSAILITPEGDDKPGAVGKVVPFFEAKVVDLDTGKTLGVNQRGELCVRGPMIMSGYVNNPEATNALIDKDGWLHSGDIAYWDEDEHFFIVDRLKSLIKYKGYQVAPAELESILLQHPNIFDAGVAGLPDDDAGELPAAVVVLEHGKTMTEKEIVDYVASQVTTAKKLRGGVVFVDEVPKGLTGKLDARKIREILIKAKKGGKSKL
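Biochemical qHTS of compounds, final roughly 60 µM downward over six points, against 10 nM purified firefly luciferase using Km concentrations of substrates (10 uM D-luciferin, 10 uM ATP) in Tris acetate pH 7.5 buffer; luminescence output.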
ELG1 genotoxic – inducers of genotoxicity in HEK293T ELG1-luciferase cells | Potency, µM (titrated, usually from 46 µM), usual class: activators | HEK293T ELG1-luciferase reporter, luminescence, 16 h | hit rate 1.3% among 330,000; also: nearly all actives have a fitted effect of over 60% in size
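HEK293T cells expressing luciferase-tagged ELG1 were treated with compound or DMSO for 16 hr at 37°C. Luciferase activity was then read after 30 min with ONE-Glo at room temperature; rising signal flags genetic stress.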
Luc counter – Kinase-Glo luciferase inhibition (counter-screen); Kinase-Glo luciferase, ATP luminescence, 8 min; AID 1379; Q27757; hit rate 0.28% among 200,000; Potency, µM (titrated, usually from 38.3 µM), hits mostly inhibitors; also: nearly all actives have a fitted effect of over 60% in size
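Substrate mix (final 50 mM imidazole pH 7.2, 50 mM KCl, 7 mM MgCl2, 10 uM ATP, 0.01% Tween 20, 0.05% BSA) plus pin-tool compound, then Kinase-Glo detection mix; 8 min ambient, luminescence read.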
Hits are given with their value; - = inactive; ? = inconclusive; . = no result given; [ ] = another dose, or the depositor's remark. Calls follow the shape of the dose curve; as a rule, active = well fitted curve in the direction sought with a large enough effect; inconclusive = small, poorly fitted or top-dose-only effect, or another doubt; inactive = no such curve, though single readings can be large; an effect the other way counts as inactive or inconclusive.

SMILES	Rab9 promoter act	SMN2 splice up	NPC1 promoter act	FLuc modulator	ELG1 genotoxic	Luc counter
CC(=N/O)/C(C)=N\NC(=O)c1ccccn1	?	?	-	-	?	?
Cn1cc(Br)c(C(=O)NNC(=O)c2ccc(Cl)cc2)n1	-	?	-	19µM	?	-
O=C(NCc1ccccn1)Nc1cc(Cl)ccc1Cl	3.2µM	.	-	1.2µM	-	.
Cc1ccccc1OCc1ccc(C(=O)N2CC(C)OC(C)C2)o1 (stereo not drawn)	-	.	-	-	-	.
C=C(C)C(=O)N1CC2(CC(c3cccc(NC(=O)/C=C\C=C/C)c3)=NO2)C[C@H]1C(N)=O (stereo partly drawn)	-	.	-	17µM	-	.
Cc1csc(NC(=O)CSc2nnc(-c3ccccc3)o2)n1	2µM	11µM	3.2µM	-	5µM	-
Cn1c(=S)[nH]c(=O)c2ncc(=O)[nH]c21	-	.	-	-	-	-
c1ccc(-c2ccc(OCCCn3cncn3)cc2)cc1	-	-	-	16.9µM	?	-
CCOc1ccc(C(=O)CSCC(=O)O)cc1	-	-	-	?	-	-
CC(CN1CCCCC1)OC(=O)c1ccc2c(c1)OCCO2 (stereo not drawn)	-	.	-	?	?	.
COc1ccc(-c2nn(C)c(=O)c3ccccc23)cc1CNC(=O)NC1CCCCC1	-	-	-	-	-	-
COc1ccc2nc(NC(=O)CN(C)S(=O)(=O)c3cccs3)sc2c1	-	-	-	16.9µM	-	-
CC1(C)CC2CC(C)(CN2C(=O)COC(=O)c2cccc([N+](=O)[O-])c2)C1 (stereo not drawn)	.	.	.	.	-	.
CC(C)Cc1cc(C(=O)NCc2cccs2)no1	?	13µM	?	15µM	16µM	-
O=C(NCc1cccnc1)c1ccc(-c2cc(Cl)ccc2Cl)o1	-	.	-	-	-	-
O=C1CC(c2ccccc2)CC(O)=C1C=Nc1ccc(Cl)cc1 (stereo not drawn)	-	-[1.84 µM]	-	-	-	-
O=C(O)c1ccc2nc(-c3cc4cccc(O)c4oc3=O)[nH]c2c1	-	.	-	0.85µM	.	.
Cc1cccc(C)c1-n1c(C)cc(/C=N/NC(=O)CSc2ncccn2)c1C	-	-[1.84 µM]	-	?	-	-
Cc1cccc(NC(=O)c2cc3c(=O)n4cccc(C)c4nc3s2)c1C	.	-	.	-	.	.
Cc1ccc(Cl)cc1NC(=O)Cn1cc2c(n1)CCCCC2	.	-	.	-	.	.
Cn1c(CN2CCCC2)nc2cc(NC(=O)c3ccco3)ccc21	?	?	-	?	14.6µM	-
Cc1ccc(C(=O)Nc2ncc3c(Cl)cccc3n2)cc1	0.159µM	0.0316µM	?	0.269µM	?	11.2µM
Cc1cccc(CNC(=O)c2ccc3nc(Cc4ccccc4F)oc3c2)n1	3.55µM	.	3.55µM	26.9µM	?	.
O=C(c1c(F)cccc1F)N1CCCc2ccccc21	-	.	-	-	-	.
O=C(NCC1CCCO1)c1cc(-c2ccc(F)cc2)no1 (stereo not drawn)	3.2µM	.	-	?	?	.
SMILES	Rab9 promoter act	SMN2 splice up	NPC1 promoter act	FLuc modulator	ELG1 genotoxic	Luc counter
O=C(NCCCO)c1ccc2nc(-c3ccco3)c(-c3ccco3)nc2c1	-	-	-	19µM	-	-
O=c1c2c(nc3cc(-c4cccc(Cl)c4)[nH]n13)CCC2	1.6µM	8.9µM	2µM	4.8µM	2.3µM	-
Nc1[nH]n2c(=O)cc(-c3ccccc3)nc2c1N=Nc1ccccc1	-	-	-	17µM	-	-
O=c1c2ccccc2c2c(O)nc(-c3ccccc3)n2n1Cc1ccccc1	-	-	-	-	-	-
O=C(CN1CCN(S(=O)(=O)c2ccc(F)cc2)CC1)Nc1ccc(F)cc1F	-	.	-	?	-[9.26 µM]	.
COc1ccccc1OCc1cc(C(=O)N2CCCC(OCc3cccnc3)C2)no1 (stereo not drawn)	2.5µM	.	1.8µM	13µM	8.2µM	.
O=C(CN1CCC(NC(=O)Nc2ccccc2)CC1)Nc1ccc([N+](=O)[O-])cc1	-	.	-	-	-	.
COc1cccc(NC(=O)NCCC2=CCCCC2)c1	4.5µM	14µM	3.5µM	15µM	?	-
COc1cccc([C@@H]2Oc3ccc(OC)cc3C(=O)[C@H]2O)c1	?	5µM	?	-	7.3µM	-
O=C(/C=C/c1ccccc1[N+](=O)[O-])N1CCCCC1	-	-	-	-	-	-
Cc1ccc(N/C=C/C(=O)c2ccccc2)cc1Br	3.2µM	.	4µM	0.6µM	?	.

Assay outcomes (PubChem BioAssay)
